PTHR1 ag = PTHR1 (human) receptor agonism. Potency, µM (doses to about 115 µM), inactives show at the highest dose activation, actives largely listed as activators. HEK293 GP2 PTHR1 cells, GloSensor cAMP luminescence, 1 h. Q03431. AID 743266. 410,000 tested, 0.075% active; note: potency is the fitted concentration of half-maximal effect; nearly all actives have a fitted effect of over 55% in size
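HEK-293-derived GP2 cells expressing PTHR1 and a GloSensor cAMP reporter, 3,000/well, plated overnight, given luciferin plus IBMX (each 0.5 mM as added) for 1 h at 37 °C, then compound for 1 h at 37 °C. Luminescence was read after 15 min at room temperature.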
Vif-APOBEC3G blk = inhibitors of Vif-APOBEC3G interaction | Q9HC16 | HeLa A3G-eYFP + Vif (tagged APOBEC3G with the HIV-1 protein that degrades it), YFP fluorescence, overnight | Potency, µM (doses to about 46.1 µM), inactives show top-dose activity, negative = active, hits mostly inhibitors | 410,000 tested, 0.076% active | AID 602310; note: potency is the fitted concentration of half-maximal effect; % is set by controls: 0 for no effect and ±100 for the full control effect; nearly all actives have a fitted effect of over 60% in size
Target sequence (Q9HC16 whole entry, looked up): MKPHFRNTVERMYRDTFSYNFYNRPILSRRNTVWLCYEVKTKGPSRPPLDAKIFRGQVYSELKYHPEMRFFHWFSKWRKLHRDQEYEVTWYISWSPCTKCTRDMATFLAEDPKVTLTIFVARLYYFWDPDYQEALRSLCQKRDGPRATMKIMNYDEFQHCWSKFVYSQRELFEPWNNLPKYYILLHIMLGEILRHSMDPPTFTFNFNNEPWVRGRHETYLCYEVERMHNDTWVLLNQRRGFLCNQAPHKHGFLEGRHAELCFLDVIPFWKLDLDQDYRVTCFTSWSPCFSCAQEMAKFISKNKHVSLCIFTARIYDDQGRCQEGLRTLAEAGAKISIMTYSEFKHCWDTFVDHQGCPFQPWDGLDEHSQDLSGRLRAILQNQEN
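HeLa cells stably expressing Vif and C-terminally eYFP-tagged A3G, seeded overnight at 37 deg C, then exposed to compound by pintool overnight at 37 deg C. Rise in yellow fluorescence (Ex 488/Em 500-530, Acumen) marks blocked Vif-driven A3G degradation.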
mIDH1 inhibitor = blocks human mutant IDH1 R132H enzyme. O75874. IDH1-R132H enzyme, NADPH consumption, diaphorase/resazurin fluorescence. Potency, µM (doses to about 76.6 µM), for the others: top-dose activity change, negative = inhibition, usual class: inhibitors. 390,000 tested, 0.093% active. AID 602179; note: potency is the fitted concentration of half-maximal effect; % is set by controls: 0 for no effect and ±100 for the full control effect; nearly all actives have a fitted effect of over 65% in size
Target sequence (O75874 whole entry R132H, stated change not applied): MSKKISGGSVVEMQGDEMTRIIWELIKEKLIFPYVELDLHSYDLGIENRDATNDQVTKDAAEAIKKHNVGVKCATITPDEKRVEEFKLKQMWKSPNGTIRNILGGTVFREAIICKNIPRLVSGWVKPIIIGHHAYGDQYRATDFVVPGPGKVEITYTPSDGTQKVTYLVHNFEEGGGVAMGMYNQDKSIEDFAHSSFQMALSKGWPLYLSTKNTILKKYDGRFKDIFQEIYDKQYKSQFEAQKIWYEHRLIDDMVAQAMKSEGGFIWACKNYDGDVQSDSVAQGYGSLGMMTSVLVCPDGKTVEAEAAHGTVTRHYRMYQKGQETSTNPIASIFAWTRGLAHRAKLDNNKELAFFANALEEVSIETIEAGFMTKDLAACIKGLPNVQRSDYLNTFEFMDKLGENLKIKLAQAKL
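IDH1-R132H (0.5 ug/mL) preincubated 30 min with compound, then NADPH (0.016 mM) and alpha-KG (2 mM) added; 80 min at RT, pH 7.5. Remaining NADPH coupled via diaphorase/resazurin to fluorescence (540/590 nm); concentration-response curves normalized to no-enzyme control.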
Vif-APOBEC3F blk = Vif-A3F binding inhibition; HeLa A3F-eYFP + Vif (tagged APOBEC3F with the HIV-1 protein that degrades it), YFP fluorescence increase; Potency, µM (highest dose often 46.1 µM), for inactives: at the highest dose activity, negative = active; 390,000 tested, 0.2% active; note: potency is the fitted concentration of half-maximal effect; % of control where 0% means no effect; nearly all actives have a fitted effect of over 65% in size
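HeLa cells stably expressing A3F-eYFP plus Vif, plated and incubated overnight at 37 deg C, then exposed to compounds overnight at 37 deg C. Blocked degradation read as raised yellow fluorescence (Ex 488/Em 500-530).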
LDHA block = inhibitors of human lactate dehydrogenase A | P00338 | purified LDHA, NADH/diaphorase-resazurin fluorescence; active compounds read low | activity change, % (values are at about 110 or 230 µM) | 480,000 tested, 0.15% active; in the data active = activity change below about -30%; inconclusive = mostly about -25% to -30%;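 note: plate controls were DMSO wells for no effect and wells without enzyme for full effect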
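LDH5 2 nM; NADH 0.06 mM, pyruvate 0.2 mM; 200 mM Tris pH 7.4, EDTA, Tween-20; 5 min RT. Detection: diaphorase 0.133 mg/mL + resazurin 37 µM, fluorescence ex540/em590 at 0 and 20 min; normalized to enzyme-free and DMSO wells.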
PINK1 expr mod = PINK1 expression modulation | PINK1 immunofluorescence, high-content cytometry, 24 h | Potency, µM (highest dose often 76.6 µM), inactives show at the top dose activation (PINK1 increase), actives largely listed as activators | 410,000 tested, 0.2% active; active = well fitted activation curve with a large enough effect; inconclusive = small, poorly fitted or top-dose-only effect; cell line not stated here; note: potency is the fitted concentration of half-maximal effect; % of control where 0% means no effect; nearly all actives have a fitted effect of over 65% in size
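Decision-based qHTS: stable cells, 24 h exposure to five compound concentrations, CCCP as control. Fixed cells stained for PINK1 plus nuclear, mitochondrial and cell markers, cytometer read.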
Numbers without * were called inactive; i = inactive; ? = inconclusive; . = not tested or not shown; ! = not active in a repeat; [ ] = remark or other dose. In the library only some 0.59% were active in any assay of this set; here they are far more common. Unless noted, calls come from the whole dose curve; as a rule, active = well fitted curve in the direction sought with a large enough effect; inconclusive = small, poorly fitted or top-dose-only effect, or another doubt; inactive = no such curve, though single readings can be large; an effect the other way counts as inactive or inconclusive.

SMILES | PTHR1 ag | Vif-APOBEC3G blk | mIDH1 inhibitor | Vif-APOBEC3F blk | LDHA block | PINK1 expr mod
Cc1ccc2c(Cl)c(C)c(N3CCCC3)nc2n1 | -1% | 2% | 4% | 22µM* | 0 | 0%
CC(OC(=O)c1cc2sccc2n1C)C(=O)NCC1CCCO1 (stereo not drawn) | ? | 2% | -5% | -12% | 1 | 10µM*
CCOC(=O)C1=C(Cc2ccc(F)cc2)C(=O)c2ccccc2C1=O | -20%[57.5 µM] | ? | 19% | 25µM* | 61 | 10%[38.3 µM]
COc1ccc(NC(=O)c2sc3nc(-c4cccnc4)ccc3c2N)cc1 | i | -5% | -5% | ? | -8 | 45µM*
COCc1c(C(=O)N2CCN(S(=O)(=O)c3ccccc3Cl)CC2)oc2ccccc12 | -28% | 1% | -2% | -6% | -6 | 1%
O=C(Nc1nc2c(F)cc(F)cc2s1)c1ccc(S(=O)(=O)N2CCc3ccccc32)cc1 | -21% | 3% | -4% | -1% | -5 | 16µM*
CC(=O)N1CCc2nc3sc(C(=O)Nc4ccc(Cl)cc4)c(N)c3c(C(F)(F)F)c2C1 | . | . | . | . | -1 | .
COc1cc(/C=C(/C#N)c2nc3ccccc3[nH]2)ccc1OCC(=O)Nc1ccccc1C(C)C | -1% | -14% | -9% | 10µM* | -3 | ?
CN1CCN(CCCNCc2cn(CCC#N)c3ccccc23)CC1 | i | 0% | 3% | 12% | -40* | -1%
O=C(Nc1cc(Cl)ccc1Cl)c1ccco1 | -44% | -5% | 8% | -6% | -1 | 2%
Cc1ccc(-c2noc(CN(C)C(=O)COc3ccccc3)n2)cc1 | . | . | . | . | 1 | .
COc1ccc(C(=O)C[n+]2ccc(Cl)c3ccc(Cl)cc32)cc1 | . | 4% | . | . | -60* | 0%
Cc1ccc(-c2cc3n(c2)CCc2ccccc2-3)cc1 | . | . | . | . | -10 | .
Cc1nc(-c2ccncc2)sc1C(=O)O | . | . | . | . | 0 | .
CC(C)OC(=O)CSc1nc2c(c(=O)[nH]c(=O)n2C)n1C | . | . | . | . | -6 | .
O=C(Nc1ccc(Br)cc1F)N1CC=C(c2c[nH]c3ccccc23)CC1 | i | ? | 14% | -24% | 4 | 7%
O=[N+]([O-])c1cc(O)c2ncccc2c1 | -43% | 11µM* | 18% | -4% | 37 | 2%
COc1ccc(C(=O)/C(C#N)=N/Nc2cccc([N+](=O)[O-])c2)cc1 | -51% | -8% | 2% | 0% | -7 | 14µM*
Cc1cc(N2CCCC2)ccc1/C=C1\NC(=S)N(C)C1=O | -15% | ? | 1% | 6.3µM* | 3 | 21%
CNC(=S)NNC(=O)C(Sc1ccccc1)c1ccccc1 (stereo not drawn) | . | . | . | . | -32* | .
Cc1sc(-c2cc3c([nH]c2=O)CC(c2ccccc2)CC3=O)nc1-c1ccc(Cl)cc1 (stereo not drawn) | 18% | 10µM* | -10% | 13µM* | -2 | 5%
COCCNC(=O)Cn1ccc2cc(Cl)ccc21 | . | . | . | . | 3 | .
O=C1/C(=C/c2ccc(O)cc2)SC(=S)N1Cc1cccnc1 | i | -2% | -4% | ? | -9 | 35µM*
Cc1ccc(N=Nc2c(C)[nH]n(C(N)=S)c2=O)cc1 | -14% | 1% | 17% | ? | 3 | 8%
C=CCn1c(=O)c2c(nc(-n3nc(C)c(C)c3C)n2CC(=C)C)n(C)c1=O | . | . | . | . | -32* | .
SMILES | PTHR1 ag | Vif-APOBEC3G blk | mIDH1 inhibitor | Vif-APOBEC3F blk | LDHA block | PINK1 expr mod
CCC(C)Sc1cc(-c2nc3ccc(C)cn3c2NCc2ccccc2)ccc1OC (stereo not drawn) | -9% | -7% | 16% | 0% | 2 | ?
O=C(O)CCc1ccc(S(=O)(=O)Nc2cccc3c2CCCC3)cc1 | . | . | . | . | 1 | .
CC1(C)Cc2c(C#N)c(OCC(=O)Nc3cccc(Cl)c3)nc(N3CCOCC3)c2CO1 | . | . | . | . | -3 | .
Cc1cccc(N(C(=O)Cn2nnc(-c3ccccc3F)n2)C(C(=O)NC(C)(C)C)c2ccncc2)c1 (stereo not drawn) | i | -2% | 3% | -2% | -6 | 5%
COc1ccc(-c2cnc3c(NC=O)cc(-c4ccc(F)cc4)cn23)cc1OC | -10% | ? | . | . | -2 | 0%
CC(C)(CNC(=O)CCCNC(=O)C1CC1)c1ccc(Br)cc1 | . | . | . | . | -1 | .
CC(C)c1ccc2oc(-c3ccc(Cl)c(NC(=O)c4cccnc4)c3)nc2c1 | . | . | . | . | -1 | .
COc1ccc(Nc2nc(N)c(C(=O)c3ccc(C)cc3C)s2)cc1Cl | . | . | . | . | -1 | .
CCCOC(=O)c1c(-c2ccc(C)cc2)csc1NC(=O)c1ccoc1C | . | . | . | . | -1 | .
COc1ccc(-c2cc(C(=O)O)c3c(C)nn(-c4ccccn4)c3n2)cc1 | i | 2% | 1% | -1% | -1 | 0%
CC1CCN(C(=O)C2CCN(C(=O)c3ccc4cc[nH]c4c3)CC2)CC1 | . | . | . | . | 1 | .
COc1ccc(N2CCN(C(CNC(=O)C(=O)NCCC3=CCCCC3)c3ccco3)CC2)cc1 (stereo not drawn) | -9% | 3% | 5% | -21% | -6 | -1%
O=C(Nc1cccc(Cl)c1)Nc1cc(S(=O)(=O)N2CCCCC2)ccc1Cl | -30% | -1% | 5% | -15% | -3 | 14µM*
Nc1nc(SCc2ccc(Cl)cc2Cl)nc2nc3c(cc12)CCCC3 | i | ? | 0% | 22µM* | -4 | ?
Cc1ccc(/C=N/NC(=O)c2cc(C)oc2C)cc1 | -4% | 7.9µM* | -1% | 14% | -13 | 7%
COc1ccc(N2CC(O)=C(c3nc4ccccc4s3)C2=N)cc1 | i | -10% | -1% | -10% | 0 | 11µM*
COc1cccc(CNCc2cc(OC)cc(OC)c2)c1 | -9% | -2% | 1% | -1% | -16 | -1%
Cc1ccc(NC(=O)c2c(C)nc3sc(C(=O)NC4CCCC4)c(N)c3c2-c2ccco2)c(C)c1 | i | -2% | 4% | 2.8µM* | 1 | ?
COc1ccc(/C(=N/OC(=O)c2cc(Cl)ccc2OC)c2nccc3cc(OC)c(OC)cc23)cc1OC | . | . | . | . | 20 | .
Cc1nc2ccc(NC(=O)c3cc(S(=O)(=O)N(C)c4ccccc4)ccc3Cl)cc2s1 | -20% | -10% | 3% | 22µM* | -4 | 25%
O=C(CNC(=O)Cc1ccccc1)NCC(=O)OCC(=O)c1cccc2ccccc12 | i | ? | 1% | -3% | -41*! | ?
CCOC(=O)c1c(-c2ccc(OC)cc2)csc1/N=C/C1=C(O)CCCC1=O | i | 22µM* | 3% | 22µM* | 15 | ?
O=C(Oc1csc(=S)n1C(=O)c1ccccc1)c1ccccc1 | i | 0% | -5% | -3% | -13 | 1%
O=S(=O)([N-]c1nc2ccccc2nc1-[n+]1ccc(-c2ccncc2)cc1)c1ccccc1 | i | -3% | -3% | 3.5µM* | -7 | -2%
COc1cccc(/C=N/NC(=O)c2cc3c(OC)c(OC)ccc3[nH]2)c1OC | -17% | 4µM* | -6% | 5% | -1 | 15%
